Reference: the supplement of paper PMC11732987, “Enantioselective OTUD7B fragment discovery through chemoproteomics screening and high-throughput optimisation” (Communications Chemistry, 2025)

Key:
Assay in all cases: log2 ratio of Biotin-Ahx-Ub-VS probe labelling (fragment/DMSO); higher = less target engagement (more negative = stronger competition), active = hit call of the paper (q ≤ 0.05, log2 ratio ≤ -1)
Settings in all cases: compound concentration: 200 uM; treatment time: 3 h
USP19 = molecular target: T1, USP19 (UniProt O94966)
T1 sequence (whole entry): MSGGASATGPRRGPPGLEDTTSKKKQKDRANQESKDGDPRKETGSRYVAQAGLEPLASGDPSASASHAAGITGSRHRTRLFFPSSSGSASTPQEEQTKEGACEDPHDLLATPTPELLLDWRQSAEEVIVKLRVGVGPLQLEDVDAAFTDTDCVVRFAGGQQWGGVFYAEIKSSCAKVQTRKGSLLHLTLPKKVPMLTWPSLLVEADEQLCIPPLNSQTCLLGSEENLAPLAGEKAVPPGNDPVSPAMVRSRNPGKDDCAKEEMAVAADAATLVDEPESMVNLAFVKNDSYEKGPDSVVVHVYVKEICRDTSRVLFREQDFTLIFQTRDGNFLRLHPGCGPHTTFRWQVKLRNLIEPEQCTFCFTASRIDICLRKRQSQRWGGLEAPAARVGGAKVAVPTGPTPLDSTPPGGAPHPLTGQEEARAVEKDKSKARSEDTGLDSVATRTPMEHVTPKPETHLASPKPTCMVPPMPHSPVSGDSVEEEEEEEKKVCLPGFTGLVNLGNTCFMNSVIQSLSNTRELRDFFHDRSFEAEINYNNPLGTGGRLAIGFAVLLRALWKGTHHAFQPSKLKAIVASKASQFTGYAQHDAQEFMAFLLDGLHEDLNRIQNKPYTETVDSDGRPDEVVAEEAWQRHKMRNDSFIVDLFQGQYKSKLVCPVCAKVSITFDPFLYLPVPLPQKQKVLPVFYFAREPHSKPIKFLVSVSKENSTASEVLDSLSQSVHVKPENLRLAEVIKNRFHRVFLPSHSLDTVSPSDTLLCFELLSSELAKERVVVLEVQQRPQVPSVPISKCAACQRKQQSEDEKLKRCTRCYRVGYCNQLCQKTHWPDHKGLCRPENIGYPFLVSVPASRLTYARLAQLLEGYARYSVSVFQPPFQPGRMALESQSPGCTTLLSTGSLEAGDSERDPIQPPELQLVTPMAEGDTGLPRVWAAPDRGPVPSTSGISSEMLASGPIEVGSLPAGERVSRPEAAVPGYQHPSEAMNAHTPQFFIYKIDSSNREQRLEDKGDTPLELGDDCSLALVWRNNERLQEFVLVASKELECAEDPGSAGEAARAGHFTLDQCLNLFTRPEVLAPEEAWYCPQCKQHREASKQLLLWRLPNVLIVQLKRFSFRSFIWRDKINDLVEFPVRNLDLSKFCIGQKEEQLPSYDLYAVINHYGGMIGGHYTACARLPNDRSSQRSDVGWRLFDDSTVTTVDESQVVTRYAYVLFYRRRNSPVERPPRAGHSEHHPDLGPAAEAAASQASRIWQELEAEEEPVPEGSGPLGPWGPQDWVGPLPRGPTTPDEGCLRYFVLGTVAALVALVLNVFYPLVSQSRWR
How it was run: (§1)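 Using Biotin-Ahx-Ub-VS at 0.5 µM final for 1 h, DUBs were labelled in HEK293T lysate (495 µg per sample) that had first been treated in triplicate with fragment at 200 µM or vehicle for 3 h. NeutrAvidin enrichment, LysC and trypsin digestion and diaPASEF LC-MS/MS followed. Spectronaut label-free quantities were global-median-normalised. Values are average log2 fragment/vehicle ratios by unpaired t-test, using proteins with ≥2 unique peptides.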

USP22 = molecular target: T2, USP22 (UniProt Q9UPT9)
T2 sequence (whole entry): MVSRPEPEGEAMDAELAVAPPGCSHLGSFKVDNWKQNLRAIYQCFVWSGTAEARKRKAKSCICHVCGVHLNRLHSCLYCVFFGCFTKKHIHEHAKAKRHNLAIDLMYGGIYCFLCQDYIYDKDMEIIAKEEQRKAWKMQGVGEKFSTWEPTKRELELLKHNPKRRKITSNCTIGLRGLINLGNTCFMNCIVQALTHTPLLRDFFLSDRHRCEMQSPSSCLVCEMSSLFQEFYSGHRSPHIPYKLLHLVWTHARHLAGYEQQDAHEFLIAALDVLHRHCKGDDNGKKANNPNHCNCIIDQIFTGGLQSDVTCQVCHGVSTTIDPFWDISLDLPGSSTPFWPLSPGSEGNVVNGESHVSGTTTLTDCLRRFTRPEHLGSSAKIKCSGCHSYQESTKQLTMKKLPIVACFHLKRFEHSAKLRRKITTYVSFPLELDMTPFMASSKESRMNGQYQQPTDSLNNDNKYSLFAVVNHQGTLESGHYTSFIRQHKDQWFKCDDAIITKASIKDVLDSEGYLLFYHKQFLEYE
How it was run: as §1

USP24 = USP24 (UniProt Q9UPU5)
How it was run: as §1

USP25 = molecular target: T3, USP25 (UniProt Q9UHP3)
T3 sequence (whole entry): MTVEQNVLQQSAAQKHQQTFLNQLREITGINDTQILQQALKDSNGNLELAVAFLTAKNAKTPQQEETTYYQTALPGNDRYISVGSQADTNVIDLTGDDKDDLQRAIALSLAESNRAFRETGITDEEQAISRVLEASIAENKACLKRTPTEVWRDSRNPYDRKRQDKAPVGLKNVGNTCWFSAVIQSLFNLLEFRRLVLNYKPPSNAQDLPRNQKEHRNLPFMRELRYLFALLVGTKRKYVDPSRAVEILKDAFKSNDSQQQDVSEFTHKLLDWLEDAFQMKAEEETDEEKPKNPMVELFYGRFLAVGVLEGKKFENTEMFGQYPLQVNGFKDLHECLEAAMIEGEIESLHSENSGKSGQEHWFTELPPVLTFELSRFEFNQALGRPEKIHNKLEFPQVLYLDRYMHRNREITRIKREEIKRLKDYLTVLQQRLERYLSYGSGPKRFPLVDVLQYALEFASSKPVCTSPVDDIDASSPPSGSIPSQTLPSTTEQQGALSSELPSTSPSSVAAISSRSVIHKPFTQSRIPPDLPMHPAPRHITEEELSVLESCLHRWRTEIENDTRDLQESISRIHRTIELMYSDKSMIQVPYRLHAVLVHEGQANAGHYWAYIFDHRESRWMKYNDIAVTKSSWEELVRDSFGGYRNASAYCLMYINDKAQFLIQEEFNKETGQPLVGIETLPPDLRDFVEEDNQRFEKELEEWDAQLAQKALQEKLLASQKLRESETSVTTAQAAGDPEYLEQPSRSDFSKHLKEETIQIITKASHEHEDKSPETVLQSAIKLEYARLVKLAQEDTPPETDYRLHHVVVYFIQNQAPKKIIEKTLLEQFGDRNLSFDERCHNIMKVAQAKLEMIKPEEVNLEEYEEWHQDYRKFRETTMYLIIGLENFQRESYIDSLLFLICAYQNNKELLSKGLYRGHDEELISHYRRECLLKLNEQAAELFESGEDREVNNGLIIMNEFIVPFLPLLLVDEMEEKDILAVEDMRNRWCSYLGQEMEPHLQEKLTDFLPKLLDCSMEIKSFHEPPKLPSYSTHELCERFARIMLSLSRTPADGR
How it was run: as §1

USP28 = molecular target: T4, USP28 (UniProt Q96RU2)
T4 sequence (whole entry): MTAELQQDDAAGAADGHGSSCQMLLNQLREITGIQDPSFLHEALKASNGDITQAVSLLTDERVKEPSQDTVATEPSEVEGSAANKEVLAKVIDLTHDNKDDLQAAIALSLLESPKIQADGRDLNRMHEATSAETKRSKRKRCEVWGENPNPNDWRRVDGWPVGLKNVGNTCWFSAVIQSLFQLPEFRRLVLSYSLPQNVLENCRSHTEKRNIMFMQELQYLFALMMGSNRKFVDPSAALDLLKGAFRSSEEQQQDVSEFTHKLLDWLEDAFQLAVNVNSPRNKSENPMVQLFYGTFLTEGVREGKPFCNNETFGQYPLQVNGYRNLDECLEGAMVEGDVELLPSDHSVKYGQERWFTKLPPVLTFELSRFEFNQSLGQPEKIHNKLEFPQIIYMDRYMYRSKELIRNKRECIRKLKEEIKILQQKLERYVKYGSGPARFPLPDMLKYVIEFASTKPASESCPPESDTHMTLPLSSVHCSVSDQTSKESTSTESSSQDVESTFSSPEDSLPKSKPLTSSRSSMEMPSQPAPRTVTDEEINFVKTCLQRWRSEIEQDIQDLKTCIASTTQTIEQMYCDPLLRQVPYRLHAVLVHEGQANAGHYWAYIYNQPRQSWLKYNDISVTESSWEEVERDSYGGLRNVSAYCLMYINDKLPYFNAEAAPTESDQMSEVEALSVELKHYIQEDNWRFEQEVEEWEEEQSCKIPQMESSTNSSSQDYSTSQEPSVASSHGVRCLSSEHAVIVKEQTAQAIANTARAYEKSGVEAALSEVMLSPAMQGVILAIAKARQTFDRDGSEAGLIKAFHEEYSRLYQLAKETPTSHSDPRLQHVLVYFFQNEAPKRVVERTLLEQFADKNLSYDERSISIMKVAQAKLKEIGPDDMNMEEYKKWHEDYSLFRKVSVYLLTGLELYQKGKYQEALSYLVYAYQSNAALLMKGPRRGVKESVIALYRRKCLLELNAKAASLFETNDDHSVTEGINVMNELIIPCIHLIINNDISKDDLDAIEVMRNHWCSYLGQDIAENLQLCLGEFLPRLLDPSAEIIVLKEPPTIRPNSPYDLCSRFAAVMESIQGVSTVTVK
How it was run: as §1

Measured: log2 ratio of Biotin-Ahx-Ub-VS probe labelling

Chain of USP24 (Q9UPU5 whole entry): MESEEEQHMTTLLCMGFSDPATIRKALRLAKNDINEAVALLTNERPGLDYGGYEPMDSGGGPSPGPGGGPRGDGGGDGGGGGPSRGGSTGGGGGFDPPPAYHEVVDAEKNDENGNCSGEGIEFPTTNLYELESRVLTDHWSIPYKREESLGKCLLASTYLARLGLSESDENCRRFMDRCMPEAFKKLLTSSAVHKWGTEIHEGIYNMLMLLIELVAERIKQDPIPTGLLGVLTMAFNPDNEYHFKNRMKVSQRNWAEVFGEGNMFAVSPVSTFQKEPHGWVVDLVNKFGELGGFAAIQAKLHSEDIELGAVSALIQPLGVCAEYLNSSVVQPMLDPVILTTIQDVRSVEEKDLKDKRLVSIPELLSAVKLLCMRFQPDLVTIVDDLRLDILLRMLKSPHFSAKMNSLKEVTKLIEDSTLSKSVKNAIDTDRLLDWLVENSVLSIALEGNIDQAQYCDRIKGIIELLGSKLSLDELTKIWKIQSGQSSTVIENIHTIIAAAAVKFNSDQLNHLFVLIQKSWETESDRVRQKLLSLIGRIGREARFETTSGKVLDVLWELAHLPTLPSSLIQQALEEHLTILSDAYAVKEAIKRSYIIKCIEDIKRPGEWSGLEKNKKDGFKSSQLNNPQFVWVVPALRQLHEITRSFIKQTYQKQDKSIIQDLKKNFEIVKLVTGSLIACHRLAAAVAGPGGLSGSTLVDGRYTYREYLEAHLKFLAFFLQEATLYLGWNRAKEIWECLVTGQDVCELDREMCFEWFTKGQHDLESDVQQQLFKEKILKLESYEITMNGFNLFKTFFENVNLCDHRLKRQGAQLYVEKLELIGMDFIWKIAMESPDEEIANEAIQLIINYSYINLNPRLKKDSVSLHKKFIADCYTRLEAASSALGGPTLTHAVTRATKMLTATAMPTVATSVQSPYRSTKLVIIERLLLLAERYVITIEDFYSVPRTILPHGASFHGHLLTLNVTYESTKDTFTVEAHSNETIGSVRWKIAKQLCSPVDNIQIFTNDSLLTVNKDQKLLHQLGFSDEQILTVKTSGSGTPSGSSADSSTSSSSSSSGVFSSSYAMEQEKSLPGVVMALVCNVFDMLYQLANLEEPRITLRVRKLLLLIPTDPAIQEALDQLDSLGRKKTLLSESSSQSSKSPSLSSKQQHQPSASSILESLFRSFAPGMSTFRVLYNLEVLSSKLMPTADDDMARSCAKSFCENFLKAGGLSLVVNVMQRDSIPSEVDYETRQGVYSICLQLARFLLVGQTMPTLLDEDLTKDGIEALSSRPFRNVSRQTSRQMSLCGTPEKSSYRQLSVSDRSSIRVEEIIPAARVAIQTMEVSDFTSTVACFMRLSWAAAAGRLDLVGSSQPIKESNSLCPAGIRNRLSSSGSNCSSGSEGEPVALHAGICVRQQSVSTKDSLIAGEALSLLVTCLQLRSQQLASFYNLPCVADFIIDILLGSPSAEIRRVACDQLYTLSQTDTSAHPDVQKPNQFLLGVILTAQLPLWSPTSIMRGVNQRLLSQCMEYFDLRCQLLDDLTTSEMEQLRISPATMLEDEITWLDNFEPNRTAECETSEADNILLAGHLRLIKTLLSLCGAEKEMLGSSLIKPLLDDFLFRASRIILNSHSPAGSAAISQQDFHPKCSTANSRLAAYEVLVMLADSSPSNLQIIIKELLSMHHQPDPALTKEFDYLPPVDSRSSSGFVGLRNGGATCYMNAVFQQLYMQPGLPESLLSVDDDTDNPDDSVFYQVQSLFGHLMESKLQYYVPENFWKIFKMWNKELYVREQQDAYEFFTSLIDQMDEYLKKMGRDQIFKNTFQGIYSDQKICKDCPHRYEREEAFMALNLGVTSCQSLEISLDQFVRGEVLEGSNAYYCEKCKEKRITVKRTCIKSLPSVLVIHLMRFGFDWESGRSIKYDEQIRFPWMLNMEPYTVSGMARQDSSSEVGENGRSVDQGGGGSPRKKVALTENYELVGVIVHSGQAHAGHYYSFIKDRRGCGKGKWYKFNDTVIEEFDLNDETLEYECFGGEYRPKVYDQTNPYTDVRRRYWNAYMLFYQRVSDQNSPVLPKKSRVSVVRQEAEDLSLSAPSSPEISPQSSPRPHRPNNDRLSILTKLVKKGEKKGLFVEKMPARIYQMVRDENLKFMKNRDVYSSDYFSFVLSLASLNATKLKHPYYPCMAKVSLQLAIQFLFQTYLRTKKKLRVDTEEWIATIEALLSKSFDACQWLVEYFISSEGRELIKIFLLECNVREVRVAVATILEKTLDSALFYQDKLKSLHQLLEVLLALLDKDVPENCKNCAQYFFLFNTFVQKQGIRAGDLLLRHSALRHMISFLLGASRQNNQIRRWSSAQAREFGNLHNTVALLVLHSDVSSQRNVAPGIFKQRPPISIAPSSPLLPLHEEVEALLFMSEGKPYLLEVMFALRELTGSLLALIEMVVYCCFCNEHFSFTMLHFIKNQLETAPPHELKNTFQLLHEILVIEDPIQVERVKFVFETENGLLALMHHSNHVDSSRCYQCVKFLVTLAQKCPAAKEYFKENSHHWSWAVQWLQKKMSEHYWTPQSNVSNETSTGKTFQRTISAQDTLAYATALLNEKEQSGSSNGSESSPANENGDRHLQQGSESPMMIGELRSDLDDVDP

CCC(NC(=O)CCl)c1ccc(Cl)cc1 (stereo not given)
inactive: USP19 -0.0763 | USP22 -0.735 | USP24 -0.327 | USP25 -0.24 | USP28 -0.504
